The values below come from ChEMBL document CHEMBL1961873, “Compounds: GSK PKIS; Assays: Nanosyn kinase panel” (2012).

Experiment [1] concerns the target Dual specificity protein kinase CLK3 (Homo sapiens) (UniProt P49761). Conditions: at 1 µM.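 Further: each value is the mean inhibition of CLK3.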
In experiment [2] the target is Dual specificity tyrosine-phosphorylation-regulated kinase 1A (Homo sapiens) (UniProt Q13627). Conditions: at 0.1 µM.
For experiment [3] the target is unchanged. Conditions: at 1 µM.
Experiment [4] concerns the target Dual specificity tyrosine-phosphorylation-regulated kinase 1B (Homo sapiens) (UniProt Q9Y463). The settings on record: at 0.1 µM.
The target is the same in experiment [5]. The settings on record: at 1 µM.
Experiment [6] has as its target T1, Dual specificity tyrosine-phosphorylation-regulated kinase 2 (Homo sapiens) (UniProt Q92630).
T1 sequence (whole entry): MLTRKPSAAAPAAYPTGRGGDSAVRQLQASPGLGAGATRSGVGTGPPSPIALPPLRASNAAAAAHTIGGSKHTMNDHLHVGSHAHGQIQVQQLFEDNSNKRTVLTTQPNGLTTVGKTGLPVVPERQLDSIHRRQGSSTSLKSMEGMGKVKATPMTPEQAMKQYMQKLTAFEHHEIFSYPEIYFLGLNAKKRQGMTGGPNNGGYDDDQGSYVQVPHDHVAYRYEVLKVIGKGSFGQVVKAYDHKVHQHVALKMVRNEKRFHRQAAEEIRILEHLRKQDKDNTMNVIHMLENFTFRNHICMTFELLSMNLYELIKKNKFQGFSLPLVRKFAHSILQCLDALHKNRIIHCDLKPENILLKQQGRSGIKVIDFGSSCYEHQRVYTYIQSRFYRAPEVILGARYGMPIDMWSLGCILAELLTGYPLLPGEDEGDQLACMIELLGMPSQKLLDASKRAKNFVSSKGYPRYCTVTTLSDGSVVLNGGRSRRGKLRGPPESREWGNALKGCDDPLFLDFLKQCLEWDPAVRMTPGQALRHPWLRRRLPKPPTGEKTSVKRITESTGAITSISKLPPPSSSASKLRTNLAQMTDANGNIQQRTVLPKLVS
The settings on record: at 0.1 µM.

Experiment [7] deals with T1, Dual specificity tyrosine-phosphorylation-regulated kinase 2 (Homo sapiens). Conditions: at 1 µM.
The target in experiment [8] is Glycogen synthase kinase-3 alpha (Homo sapiens) (UniProt P49840). The settings on record: at 0.1 µM.
Experiment [9] shares this target. The settings on record: at 1 µM.
For experiment [10], the target named is Glycogen synthase kinase-3 beta (Homo sapiens) (UniProt P49841). The settings on record: at 0.1 µM.
Experiment [11] shares this target. The settings on record: at 1 µM.
In experiment [12] the target is Homeodomain-interacting protein kinase 1 (Homo sapiens) (UniProt Q86Z02). The settings on record: at 0.1 µM.
For experiment [13] the target is unchanged. Conditions: at 1 µM.
In experiment [14] the target is T2, Homeodomain-interacting protein kinase 4 (Homo sapiens) (UniProt Q8NE63).
T2 sequence (whole entry): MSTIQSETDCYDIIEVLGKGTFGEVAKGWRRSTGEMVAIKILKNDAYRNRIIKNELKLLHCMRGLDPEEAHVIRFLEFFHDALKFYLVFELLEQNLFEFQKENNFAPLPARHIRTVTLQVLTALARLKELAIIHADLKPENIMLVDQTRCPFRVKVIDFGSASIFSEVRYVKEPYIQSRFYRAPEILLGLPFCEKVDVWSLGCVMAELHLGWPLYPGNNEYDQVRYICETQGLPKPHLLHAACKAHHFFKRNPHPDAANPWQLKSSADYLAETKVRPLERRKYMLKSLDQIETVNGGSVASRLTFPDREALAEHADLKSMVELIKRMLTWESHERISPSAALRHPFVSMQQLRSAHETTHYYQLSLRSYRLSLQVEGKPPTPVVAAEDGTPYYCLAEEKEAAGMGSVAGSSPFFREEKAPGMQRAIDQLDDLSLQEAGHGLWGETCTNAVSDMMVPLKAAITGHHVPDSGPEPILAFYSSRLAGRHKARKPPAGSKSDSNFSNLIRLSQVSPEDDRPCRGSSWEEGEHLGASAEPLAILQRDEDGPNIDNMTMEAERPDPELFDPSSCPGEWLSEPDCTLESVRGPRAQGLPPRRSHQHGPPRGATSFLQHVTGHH
Conditions: at 0.1 µM.

Experiment [15] concerns the target T2, Homeodomain-interacting protein kinase 4 (Homo sapiens). Conditions: at 1 µM.
For experiment [16], the target named is Mitogen-activated protein kinase 9 (Homo sapiens) (UniProt P45984). The settings on record: at 0.1 µM.
For experiment [17] the target is unchanged. The settings on record: at 1 µM.
The target in experiment [18] is Mitogen-activated protein kinase 1 (Homo sapiens) (UniProt P28482). Conditions: at 0.1 µM.
The target is the same in experiment [19]. The settings on record: at 1 µM.
Experiment [20] concerns the target Mitogen-activated protein kinase 3 (Homo sapiens) (UniProt P27361). The settings on record: at 0.1 µM.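 Further: each value is a mean inhibition figure.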

Chain of Homeodomain-interacting protein kinase 1 (Homo sapiens) (Q86Z02 whole entry, looked up): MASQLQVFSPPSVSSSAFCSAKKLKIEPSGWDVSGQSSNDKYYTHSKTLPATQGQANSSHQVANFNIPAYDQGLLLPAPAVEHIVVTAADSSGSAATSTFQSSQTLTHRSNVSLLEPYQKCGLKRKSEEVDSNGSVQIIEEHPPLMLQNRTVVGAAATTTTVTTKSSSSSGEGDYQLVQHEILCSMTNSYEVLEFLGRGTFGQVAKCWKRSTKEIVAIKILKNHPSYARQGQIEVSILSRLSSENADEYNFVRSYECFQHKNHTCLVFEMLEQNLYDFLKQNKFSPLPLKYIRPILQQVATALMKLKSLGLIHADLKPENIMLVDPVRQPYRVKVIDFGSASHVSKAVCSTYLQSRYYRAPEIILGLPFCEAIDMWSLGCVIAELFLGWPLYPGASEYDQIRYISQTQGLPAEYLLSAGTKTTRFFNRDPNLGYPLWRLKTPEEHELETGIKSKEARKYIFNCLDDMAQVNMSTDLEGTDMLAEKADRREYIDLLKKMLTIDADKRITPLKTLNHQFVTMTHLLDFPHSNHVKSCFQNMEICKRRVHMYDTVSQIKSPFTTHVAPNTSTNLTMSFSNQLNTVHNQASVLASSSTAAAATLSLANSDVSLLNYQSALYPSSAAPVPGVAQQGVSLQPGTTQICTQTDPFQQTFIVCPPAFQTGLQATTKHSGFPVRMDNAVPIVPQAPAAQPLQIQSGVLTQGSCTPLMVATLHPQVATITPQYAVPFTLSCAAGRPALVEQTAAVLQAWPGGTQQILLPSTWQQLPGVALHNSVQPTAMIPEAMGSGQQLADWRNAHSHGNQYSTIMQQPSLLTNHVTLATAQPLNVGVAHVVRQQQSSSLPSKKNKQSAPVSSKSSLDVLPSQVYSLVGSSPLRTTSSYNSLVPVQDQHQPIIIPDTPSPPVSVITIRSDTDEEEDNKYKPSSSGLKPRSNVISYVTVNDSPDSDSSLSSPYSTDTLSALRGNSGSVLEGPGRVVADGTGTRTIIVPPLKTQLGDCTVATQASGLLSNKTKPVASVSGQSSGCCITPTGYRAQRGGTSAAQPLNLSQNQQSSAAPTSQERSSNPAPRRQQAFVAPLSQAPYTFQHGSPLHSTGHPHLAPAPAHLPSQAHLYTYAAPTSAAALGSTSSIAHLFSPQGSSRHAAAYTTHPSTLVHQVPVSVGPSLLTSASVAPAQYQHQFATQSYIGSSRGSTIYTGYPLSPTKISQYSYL
Chain of Glycogen synthase kinase-3 beta (Homo sapiens) (P49841 whole entry, looked up): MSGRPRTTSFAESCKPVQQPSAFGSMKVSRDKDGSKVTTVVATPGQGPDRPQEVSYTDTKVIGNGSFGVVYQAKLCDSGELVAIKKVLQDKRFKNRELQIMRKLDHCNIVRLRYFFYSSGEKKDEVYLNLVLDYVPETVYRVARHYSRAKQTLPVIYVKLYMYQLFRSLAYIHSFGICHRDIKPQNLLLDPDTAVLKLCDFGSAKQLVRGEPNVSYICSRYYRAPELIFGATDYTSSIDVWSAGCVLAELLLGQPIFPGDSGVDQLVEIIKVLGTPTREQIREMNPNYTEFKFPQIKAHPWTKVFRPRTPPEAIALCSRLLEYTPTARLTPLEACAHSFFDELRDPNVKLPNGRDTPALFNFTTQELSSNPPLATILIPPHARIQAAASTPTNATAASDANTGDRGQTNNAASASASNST
Chain of Glycogen synthase kinase-3 alpha (Homo sapiens) (P49840 2-483 limits assumed): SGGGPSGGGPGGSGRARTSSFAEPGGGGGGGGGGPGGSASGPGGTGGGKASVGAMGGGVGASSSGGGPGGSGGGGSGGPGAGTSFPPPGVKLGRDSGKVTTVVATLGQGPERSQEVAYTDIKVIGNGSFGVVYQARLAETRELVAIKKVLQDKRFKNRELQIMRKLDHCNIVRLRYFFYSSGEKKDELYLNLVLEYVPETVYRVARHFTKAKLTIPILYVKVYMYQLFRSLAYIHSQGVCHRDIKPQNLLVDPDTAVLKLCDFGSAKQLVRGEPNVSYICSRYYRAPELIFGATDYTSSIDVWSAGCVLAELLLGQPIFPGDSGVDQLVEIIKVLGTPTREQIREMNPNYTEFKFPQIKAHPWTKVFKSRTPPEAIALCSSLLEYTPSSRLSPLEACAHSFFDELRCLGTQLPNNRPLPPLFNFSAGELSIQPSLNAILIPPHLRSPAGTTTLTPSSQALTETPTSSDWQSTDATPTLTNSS
Chain of Dual specificity tyrosine-phosphorylation-regulated kinase 1B (Homo sapiens) (Q9Y463 whole entry, looked up): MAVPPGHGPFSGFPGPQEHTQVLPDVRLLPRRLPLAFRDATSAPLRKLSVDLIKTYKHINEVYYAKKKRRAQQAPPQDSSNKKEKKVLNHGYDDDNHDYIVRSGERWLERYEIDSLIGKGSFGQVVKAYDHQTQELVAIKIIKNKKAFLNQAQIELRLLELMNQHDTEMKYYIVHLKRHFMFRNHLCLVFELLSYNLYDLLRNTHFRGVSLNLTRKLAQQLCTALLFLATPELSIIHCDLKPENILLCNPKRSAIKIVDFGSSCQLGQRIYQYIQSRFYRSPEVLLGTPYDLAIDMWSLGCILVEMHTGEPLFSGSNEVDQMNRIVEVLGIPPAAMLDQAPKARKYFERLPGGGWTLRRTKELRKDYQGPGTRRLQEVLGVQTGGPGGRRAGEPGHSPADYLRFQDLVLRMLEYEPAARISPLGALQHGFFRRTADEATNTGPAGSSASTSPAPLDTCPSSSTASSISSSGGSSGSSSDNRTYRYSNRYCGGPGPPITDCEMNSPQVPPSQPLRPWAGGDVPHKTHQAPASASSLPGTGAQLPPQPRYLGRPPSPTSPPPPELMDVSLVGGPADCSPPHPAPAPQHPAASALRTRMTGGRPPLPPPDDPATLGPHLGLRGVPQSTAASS
Chain of Mitogen-activated protein kinase 1 (Homo sapiens) (P28482 whole entry): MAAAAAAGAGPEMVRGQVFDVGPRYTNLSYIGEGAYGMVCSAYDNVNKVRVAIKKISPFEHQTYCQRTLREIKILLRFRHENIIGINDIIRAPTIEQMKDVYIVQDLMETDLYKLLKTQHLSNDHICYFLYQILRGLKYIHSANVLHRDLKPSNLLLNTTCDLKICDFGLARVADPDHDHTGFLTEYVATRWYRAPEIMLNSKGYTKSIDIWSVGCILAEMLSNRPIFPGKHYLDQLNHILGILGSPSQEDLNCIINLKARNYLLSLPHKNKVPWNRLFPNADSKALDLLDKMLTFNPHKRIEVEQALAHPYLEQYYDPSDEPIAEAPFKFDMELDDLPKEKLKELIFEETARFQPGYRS
Chain of Mitogen-activated protein kinase 9 (Homo sapiens) (P45984 whole entry, looked up): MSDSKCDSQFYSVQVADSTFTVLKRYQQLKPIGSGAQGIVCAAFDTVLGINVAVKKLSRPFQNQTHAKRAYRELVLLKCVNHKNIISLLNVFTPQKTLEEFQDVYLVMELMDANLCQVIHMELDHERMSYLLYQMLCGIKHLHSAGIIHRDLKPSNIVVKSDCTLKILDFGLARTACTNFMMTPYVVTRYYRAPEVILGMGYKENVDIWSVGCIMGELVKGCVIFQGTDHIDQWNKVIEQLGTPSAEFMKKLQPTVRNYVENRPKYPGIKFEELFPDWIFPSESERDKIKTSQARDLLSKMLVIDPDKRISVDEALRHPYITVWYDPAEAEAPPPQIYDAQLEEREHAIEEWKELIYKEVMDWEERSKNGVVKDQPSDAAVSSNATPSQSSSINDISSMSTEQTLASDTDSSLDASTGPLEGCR
Chain of Dual specificity protein kinase CLK3 (Homo sapiens) (P49761 whole entry, looked up): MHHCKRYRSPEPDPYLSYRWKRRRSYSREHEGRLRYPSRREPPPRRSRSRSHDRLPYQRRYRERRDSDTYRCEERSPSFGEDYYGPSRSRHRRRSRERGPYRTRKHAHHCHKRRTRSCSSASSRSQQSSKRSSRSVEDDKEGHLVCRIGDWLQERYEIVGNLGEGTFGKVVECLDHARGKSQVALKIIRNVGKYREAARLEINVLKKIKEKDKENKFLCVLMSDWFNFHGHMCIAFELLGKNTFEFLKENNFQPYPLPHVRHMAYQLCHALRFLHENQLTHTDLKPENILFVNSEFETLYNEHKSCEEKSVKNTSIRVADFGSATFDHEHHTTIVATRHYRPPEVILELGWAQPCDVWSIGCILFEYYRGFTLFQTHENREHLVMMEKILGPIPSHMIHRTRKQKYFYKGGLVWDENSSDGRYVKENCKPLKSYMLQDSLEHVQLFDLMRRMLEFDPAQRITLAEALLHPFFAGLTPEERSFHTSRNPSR
Chain of Mitogen-activated protein kinase 3 (Homo sapiens) (P27361 whole entry): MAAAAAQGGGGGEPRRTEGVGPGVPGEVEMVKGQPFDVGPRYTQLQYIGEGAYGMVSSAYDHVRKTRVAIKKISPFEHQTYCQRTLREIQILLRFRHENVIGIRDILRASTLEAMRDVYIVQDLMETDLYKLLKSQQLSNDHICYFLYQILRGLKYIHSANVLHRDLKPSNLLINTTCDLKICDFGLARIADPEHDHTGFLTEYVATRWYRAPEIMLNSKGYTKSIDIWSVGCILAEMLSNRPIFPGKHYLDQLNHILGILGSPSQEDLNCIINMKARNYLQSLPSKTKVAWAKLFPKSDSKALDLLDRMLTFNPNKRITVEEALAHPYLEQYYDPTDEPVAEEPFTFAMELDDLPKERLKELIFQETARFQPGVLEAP

As to `O=C(NCC1CC1)c1ccc(-c2cccc(C(=O)NC3CC3)c2)cc1`, the inhibition (as a rule, the relative decrease from the control value, in per cent) in [1] amounted to 2.44%; in [2], 0.99%; in experiment [3] it was 2.88%; in experiment [4], 0.66%; in experiment [5], 1.93%; in [6] it was 2.27%. Further, the inhibition in experiment [7] is 3.38%; in experiment [8] it was 1.5%; in experiment [9] it was 3.17%; in [10], 1.32%; in experiment [11] it was 0.48%; in experiment [12], -0.22%. The inhibition in [13] came out at 5.27%; in experiment [14], 2.02%; in experiment [15], 5.47%; in [16], 3.38%; in experiment [17] it was 2.6%; in experiment [18], 1.42%. Further, the values for the inhibition in experiment [19] and in experiment [20] were 1.43% and 1.22%, respectively.
As for `NS(=O)(=O)c1ccc(N/N=C2\C(=O)Nc3ccc(-c4cnco4)cc32)cc1`, the inhibition amounted to 1.68% in [1]; 29.3% in experiment [2]; 81.2% in experiment [3]; 4.08% in [4]; 38.5% in [5]; 9.21% in experiment [6]. The inhibition in experiment [7] was 52%; in experiment [8], 31.6%; in experiment [9] it was 67.4%; in experiment [10], 26.4%; in experiment [11] it was 65.2%; in experiment [12], -2.16%. Further, the inhibition was determined as 25.2% in experiment [13]; 3.05% in [14]; 15.6% in experiment [15]; 0.65% in experiment [16]; 2.38% in experiment [17]; 3.21% in [18]. Further, the inhibition in experiment [19] amounted to 7.04%; in experiment [20], 2.36%.
`CN(C)CCCNc1nccc(-c2c(-c3ccc(F)cc3)nn3cc(C(F)(F)F)ccc23)n1`: the inhibition in experiment [1] is -2.17%; in [2], -2.63%; in [3] it was 1.55%; in [4], -2.7%; in [5], -0.43%; in experiment [6], 1.01%. For the same compound, the inhibition in experiment [7] was 2.09%; in experiment [8] it was 2.87%; in [9], 7.76%; in experiment [10] it was 3.14%; in [11] it was 7.7%; in [12] it was -4.22%. Further, the inhibition came out at 1.54% in [13]; 4.04% in experiment [14]; 8.4% in experiment [15]; 2.73% in experiment [16]; 11% in experiment [17]; 1.62% in experiment [18]. Moreover, the inhibition was found to be 2.71% in experiment [19] and 2.96% in experiment [20].
As for `CNC(=O)c1cncc(/C=C/c2c(C)cccc2C)c1`, the inhibition in experiment [1] is -2.04%; in experiment [2] it was -1.29%; in experiment [3] it was 2.27%; in experiment [4], 0.49%; in experiment [5], 1.89%; in experiment [6], -0.14%. Moreover, the inhibition was -0.61% in experiment [7]; -2.93% in experiment [8]; -0.82% in [9]; -1.93% in experiment [10]; -0.33% in [11]; -0.47% in experiment [12]. The inhibition in experiment [13] is 2.67%; in experiment [14], 1.19%; in [15], 6.66%; in experiment [16] it was 2.54%; in experiment [17] it was 1.94%; in experiment [18], -3.06%. In addition, the values for the inhibition in [19] and in experiment [20] were 0.43% and 0.86%, respectively.
As for `CCS(=O)(=O)c1ccc(OC)c(Nc2ncc(-c3cccc(-c4ccccc4F)c3)o2)c1`, the inhibition in experiment [1] was 13.9%; in experiment [2], 3.84%; in experiment [3], 26%; in experiment [4] it was 3.9%; in experiment [5], 18.5%; in experiment [6], 1.46%. The inhibition in [7] was found to be 10.3%; in experiment [8], 2.37%; in experiment [9], 9.24%; in experiment [10] it was 1.65%; in experiment [11] it was 7.6%; in experiment [12], 1.49%. Also, the inhibition is 6.56% in experiment [13]; 3.89% in experiment [14]; 17.3% in experiment [15]; 0.09% in experiment [16]; 6.86% in experiment [17]; -1.77% in [18]. Besides, the figures for the inhibition in experiment [19] and in experiment [20] were -3.35% and -2.17%, respectively.
In the case of `C[C@@H](Oc1cc(-n2cnc3ccc(OCC4CCN(C)CC4)cc32)sc1C(N)=O)c1ccccc1Cl`, the inhibition in experiment [1] was 2.9%; in [2] it was 2.94%; in experiment [3], 3.56%; in experiment [4], 1.54%; in [5] it was 2.55%; in [6] it was 4.66%. In addition, the inhibition was 9.72% in experiment [7]; 4.39% in [8]; 10.2% in experiment [9]; 2.71% in experiment [10]; 8.9% in experiment [11]; -1.26% in experiment [12]. The inhibition in experiment [13] worked out at 8.77%; in experiment [14], 3.09%; in experiment [15], 21.8%; in [16] it was 7.22%; in experiment [17], 10.9%; in experiment [18], 7.6%. In addition, the values for the inhibition in experiment [19] and in experiment [20] were 8.78% and 4.68%, respectively.
